Measurements taken from PubChem BioAssay AID588800 (Johns Hopkins Ion Channel Center, 2011).
Calls of active or inactive are those of the source.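 Rule for the calls: active = peak inhibition of the KCNQ2 potassium channel above 30% at some tested dose, plus a fitted dose response curve; inactive = no inhibition at any dose, or no curve.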

These compounds were tested against Potassium voltage-gated channel subfamily KQT member 2 (Rattus norvegicus) (UniProt O88943) (assay: rat KCNQ2 channel inhibition, SAR follow-up, selectivity assay for KCNK9 inhibitor project, cell-based, FluxOR thallium flux, CRC set 2 (AID 588800)). Details: KCNQ2-expressing cells; series mostly up to 30 µM.
Potassium voltage-gated channel subfamily KQT member 2 (Rattus norvegicus), sequence (O88943 whole entry, looked up): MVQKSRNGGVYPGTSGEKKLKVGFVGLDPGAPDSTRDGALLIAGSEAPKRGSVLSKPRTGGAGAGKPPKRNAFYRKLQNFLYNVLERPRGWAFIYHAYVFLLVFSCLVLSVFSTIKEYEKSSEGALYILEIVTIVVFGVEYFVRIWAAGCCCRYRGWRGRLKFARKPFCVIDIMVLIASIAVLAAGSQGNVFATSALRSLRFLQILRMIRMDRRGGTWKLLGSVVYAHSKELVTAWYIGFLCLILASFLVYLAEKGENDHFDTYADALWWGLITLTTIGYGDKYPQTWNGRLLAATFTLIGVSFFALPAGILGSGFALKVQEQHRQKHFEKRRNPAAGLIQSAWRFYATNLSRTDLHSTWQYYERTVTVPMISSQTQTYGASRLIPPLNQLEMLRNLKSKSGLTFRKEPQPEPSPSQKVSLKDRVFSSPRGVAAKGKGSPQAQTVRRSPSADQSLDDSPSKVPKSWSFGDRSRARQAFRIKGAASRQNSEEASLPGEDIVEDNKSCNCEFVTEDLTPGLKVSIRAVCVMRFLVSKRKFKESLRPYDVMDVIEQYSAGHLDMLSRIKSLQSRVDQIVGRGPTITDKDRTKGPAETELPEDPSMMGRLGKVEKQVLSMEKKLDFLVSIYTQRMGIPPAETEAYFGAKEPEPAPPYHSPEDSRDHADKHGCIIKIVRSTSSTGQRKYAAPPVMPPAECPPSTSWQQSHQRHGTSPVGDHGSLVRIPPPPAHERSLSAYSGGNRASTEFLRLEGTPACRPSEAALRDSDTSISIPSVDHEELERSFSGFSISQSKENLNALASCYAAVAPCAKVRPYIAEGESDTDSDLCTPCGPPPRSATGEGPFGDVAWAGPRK

outcome, inactive:
COc1ccccc1C(=O)Nc1cccc(NC(=O)c2ccccc2)c1
CC(c1ccco1)n1c(-c2ccoc2)n[nH]c1=S (stereo not given)
O=C(Nc1cccc(NC(=O)c2ccc(C(F)(F)F)cc2)c1)c1ccccc1
CN(C)c1ccc(C(=O)Nc2cccc(NC(=O)c3ccccc3)c2)cc1
COc1ccccc1NC(=O)c1cccc(NC(=O)C2CCCC2)c1
CCOc1ccccc1NC(=O)c1cccc(NC(=O)c2ccc(C)cc2)c1
Cc1ccc(C(=O)Nc2cccc(NC(=O)c3ccccc3)c2)cc1
CCOc1ccccc1C(=O)Nc1cccc(NC(=O)c2ccccc2OC)c1
Cc1cccc(C(=O)Nc2cccc(NC(=O)c3ccccc3Cl)c2)c1
Cc1cccc(C(=O)Nc2cccc(NC(=O)c3cccc(Cl)c3)c2)c1
Cc1cccc(S(=O)(=O)Nc2cccc(NC(=O)c3ccccc3)c2)c1
CCOc1ccccc1NC(=O)c1cccc(NC(=O)CC2CCCC2)c1
COc1ccccc1NC(=O)c1cccc(NC(=O)c2ccccc2)c1
CCOc1cccc(NC(=O)c2cccc(NC(=O)C3CCCC3)c2)c1
COc1cccc(C(=O)Nc2cccc(NC(=O)c3cccc(C)c3)c2)c1
Cc1cccc(C(=O)Nc2cccc(NC(=O)c3ccc(Cl)cc3)c2)c1
Cc1cccc(C(=O)Nc2cccc(NC(=O)c3ccccc3C(F)(F)F)c2)c1
Cc1ccccc1-c1n[nH]c(=S)n1C(C)C1CC2CCC1C2 (stereo not given)
CC(C)n1c(-c2ccco2)n[nH]c1=S
CCOc1ccccc1NC(=O)c1cccc(NC(=O)c2ccccc2Cl)c1
CCOc1ccccc1NC(=O)c1cccc(NC(=O)c2ccc(Cl)cc2)c1
Cc1cccc(C(=O)Nc2ccccc2NC(=O)c2ccccc2)c1
CCOc1ccccc1C(=O)Nc1cccc(NC(=O)C2CCCC2)c1
Cc1cccc(C(=O)Nc2cccc(NC(=O)c3cccc(C)c3)c2)c1
CC(C1CC2CCC1C2)n1c(-c2ccco2)n[nH]c1=S (stereo not given)
COc1ccccc1C(=O)Nc1cccc(NC(=O)c2ccccc2C(C)C)c1
O=C(Nc1cccc(NC(=O)c2ccncc2)c1)c1ccccc1
CCOc1ccccc1NC(=O)c1cccc(NC(=O)CC2CCCCC2)c1
O=C(Nc1cccc(NC(=O)c2cccnc2)c1)c1ccccc1
S=c1[nH]nc(-c2ccco2)n1CC1CCCCC1
COc1ccccc1C(=O)Nc1cccc(NC(=O)c2ccccc2C)c1
O=C(Nc1cccc(NC(=O)c2ccc(Cl)cc2)c1)c1ccccc1
COc1cccc(C(=O)Nc2cccc(NC(=O)c3ccccc3)c2)c1
O=C(Nc1cccc(NC(=O)C2CCCCC2)c1)c1ccccc1
Cc1cccc(C(=O)Nc2cccc(NC(=O)c3ccc(N(C)C)cc3)c2)c1
